About 83,000 compounds went through this panel and 20% of them were active in at least one assay; those are over-represented in the sample as a whole.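 Each cell line was grown in a 96-well plate and treated with one concentration of compound for 48 hours. Values below 10 were considered active.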 Activity calls are given as the source filed them.
System: EKVX NSCLC
Assay: NCI-60 one-dose screen, 48 h (100 = growth as untreated, 0 = no growth, -100 = all killed)
Details: 10 µM unless noted

| SMILES | growth |
| --- | --- |
| COC1CCN(Cc2ccc3c(NNC(=O)c4cnccn4)nc4cc(F)ccc4n23)C1 (stereo not given) | 29.9% (inactive) |
| CS(=O)(=O)Nc1ccc(-c2nn(-c3ccc(S(C)(=O)=O)cc3)cc2/C=C/C(=O)c2ccc(NC(=O)CO[N+](=O)[O-])cc2)cc1 | 103% (inactive) |
| O=C(Nc1nc2ccc(O)cc2s1)c1cccc(C(F)(F)F)c1 | 55.6% (inactive) |
| c1ccc2c(NCCCn3ccnc3)c3oc4ccccc4c3nc2c1 | 3.11% (active) |
| CC(C)NC(=O)c1cc(-c2ccc(NC(=O)Nc3ccc(N4CCOCC4)c(C(F)(F)F)c3)cc2)nc2cccnc12 | 72.7% (inactive) |
| Cn1c(SCC(=O)c2cccs2)nc2ccccc2c1=O | 73.1% (inactive) |
| CS(=O)(=O)c1ccc(-c2nc3ccccn3c2/C=N/Nc2nc(-c3ccc(Br)cc3)cs2)cc1 | 97.8% (inactive) |
| Clc1ccc2c(NCCCn3ccnc3)c3oc4ccccc4c3nc2c1 | 16.1% (inactive) |
| CCN1C(=S)N(CC)C2C1NN=C1SC(c3ccccc3)=CC(=O)N12 (stereo not given) | 106% (inactive) |
| COc1ccc(-c2csc(N/N=C/c3c(-c4ccc(S(C)(=O)=O)cc4)nc4ccccn34)n2)cc1 | 106% (inactive) |
| CSCCC(C(=O)O)N1C(=O)/C(=C/c2ccc(O)c(O)c2)SC1=S (stereo not given) | 96.2% (inactive) |
| O=C1Nc2cc(Cl)ccc2/C1=C\c1ccc(OCc2ccc(Br)cc2F)cc1 | -18.9% (active) |
| CN(C)CCCOc1c2ccc(Cl)cc2nc2c1oc1ccc(Cl)cc12 | 31.8% (inactive) |
| O=C(N/N=C/c1ccc(Br)s1)c1[nH]c2ccc(Br)cc2c1-c1ccccc1 | 40.9% (inactive) |
| CC(=NNc1ncnc2ccccc12)c1ccc(S(C)(=O)=O)cc1 | 91.1% (inactive) |
| O=C(N/N=C/c1ccco1)c1[nH]c2ccc(Br)cc2c1-c1ccccc1 | 37.9% (inactive) |
| COc1ccc(NC2=CC(=O)C(C)=C(C)C2=O)cc1 | 78.8% (inactive) |
| CN1C(=S)N(C)C2C1NN=C1SC(c3ccccc3)=CC(=O)N12 (stereo not given) | 80.9% (inactive) |
| CC1=C(C)C(=O)C(Nc2ccccc2)=C(Cl)C1=O | 55.2% (inactive) |
| C#Cc1nc(C2=C(C)/C(=N/OCc3ccccc3)CC2)cs1 | 19.4% (inactive) |
| COc1cc(/C=C/C(=O)c2ccc(C(F)(F)F)cc2)ccc1Oc1nc(NCCO)nc(N2CCOCC2)n1 | 93.7% (inactive) |
| CN1C(=O)N(c2ccccc2)C2N=C(N/N=C/c3ccccc3)SC21 (stereo not given) | 53.4% (inactive) |
| COc1ccc(C(=O)c2cc(C(=O)/C=C/c3c(Cl)cccc3Cl)c3cc(C)ccn23)cc1 | 92.1% (inactive) |
| Cn1cc(-c2cc(N)n3nc(-c4cn(C)c5ccc(F)cc45)cc3n2)c2cc(F)ccc21 | 93.5% (inactive) |
| CC(C)(C)Nc1nc2c(OCCc3ccccc3)cccn2c1-c1cccc(F)c1 | 5.55% (active) |
| C=CCSc1ccc2c(c1)C(N1CCNCC1)=Nc1ccccc1O2 | 79.7% [8.25 µM] (inactive) |
| COc1ccc(-c2nc3ccc(-c4nnc(SCC(=O)Nc5ccc(C(=O)/C=C/c6ccccc6)cc5)o4)cc3[nH]2)cc1OC | 104% (inactive) |

System: SN12C renal
Assay: as above
Details: 10 µM unless noted

| SMILES | growth |
| --- | --- |
| COC(=O)C(Cc1ccccc1)NS(=O)(=O)/N=C1\NC(=O)NC1=C(Cl)Cl (stereo not given) | 96.8% (inactive) |
| [Cl][Ru].c1ccc(-c2cccc(-c3ccccn3)n2)nc1.c1ccc(-c2ccnc3c2ccc2c(-c4ccccc4)ccnc23)cc1 | 20.1% (inactive) |
| NS(=O)(=O)c1ccc(Nc2nc(Nc3ccccc3)nc(-n3nc(-c4ccccc4)cc3-c3ccccc3)n2)cc1 | 41.2% (inactive) |
| COc1ccccc1/C=C/C=N/NC1=NC2C(S1)N(C)C(=O)N2C (stereo not given) | 39.1% (inactive) |
| O=C(c1ccc(O)cc1)C1[C@H](c2ccc(Cl)cc2)[C@@H](c2ccccc2)NC12C(=O)Nc1ccc(Cl)cc12 (stereo not given in full) | -1.78% (active) |
| Nc1cc(-c2c[nH]c3ccccc23)nc2cc(-c3c[nH]c4ccccc34)nn12 | 73% (inactive) |
| Cc1nc2cnc(N)c(C#Cc3cncc(C(=O)Nc4ccc(Cl)c(C(F)(F)F)c4)c3)c2nc1C | 36.3% (inactive) |
| CCN1C(=S)N(CC)C2C1N=C(SC)N2/N=C/C=C/c1ccccc1[N+](=O)[O-] (stereo not given) | 91.8% (inactive) |
| COc1ccc(/C=N/NC(=O)c2[nH]c3ccc(Br)cc3c2-c2ccccc2)o1 | 43.3% (inactive) |
| NS(=O)(=O)c1cccc(Nc2nc(SCC(=O)c3ccc([N+](=O)[O-])cc3)nc3ccccc23)c1 | 56.9% (inactive) |
| COc1cc(/C=C/C(=O)c2ccccc2)ccc1Oc1nc(NCCO)nc(N2CCOCC2)n1 | 97.3% (inactive) |
| COC1CCN(Cc2ccc3c(NNC(=O)c4cnccn4)nc4cc(F)ccc4n23)C1 (stereo not given) | 24.1% (inactive) |
| CS(=O)(=O)Nc1ccc(-c2nn(-c3ccc(S(C)(=O)=O)cc3)cc2/C=C/C(=O)c2ccc(NC(=O)CO[N+](=O)[O-])cc2)cc1 | 109% (inactive) |
| O=C(Nc1nc2ccc(O)cc2s1)c1cccc(C(F)(F)F)c1 | 68.9% (inactive) |
| c1ccc2c(NCCCn3ccnc3)c3oc4ccccc4c3nc2c1 | -10.8% (active) |
| CC(C)NC(=O)c1cc(-c2ccc(NC(=O)Nc3ccc(N4CCOCC4)c(C(F)(F)F)c3)cc2)nc2cccnc12 | 69% (inactive) |
| Cn1c(SCC(=O)c2cccs2)nc2ccccc2c1=O | 91.8% (inactive) |
| CS(=O)(=O)c1ccc(-c2nc3ccccn3c2/C=N/Nc2nc(-c3ccc(Br)cc3)cs2)cc1 | 103% (inactive) |
| Clc1ccc2c(NCCCn3ccnc3)c3oc4ccccc4c3nc2c1 | 33.2% (inactive) |

| SMILES | growth |
| --- | --- |
| CCN1C(=S)N(CC)C2C1NN=C1SC(c3ccccc3)=CC(=O)N12 (stereo not given) | 110% (inactive) |
| COc1ccc(-c2csc(N/N=C/c3c(-c4ccc(S(C)(=O)=O)cc4)nc4ccccn34)n2)cc1 | 105% (inactive) |
| CSCCC(C(=O)O)N1C(=O)/C(=C/c2ccc(O)c(O)c2)SC1=S (stereo not given) | 99.2% (inactive) |
| O=C1Nc2cc(Cl)ccc2/C1=C\c1ccc(OCc2ccc(Br)cc2F)cc1 | -70.1% (active) |
| CN(C)CCCOc1c2ccc(Cl)cc2nc2c1oc1ccc(Cl)cc12 | 21.4% (inactive) |
| O=C(N/N=C/c1ccc(Br)s1)c1[nH]c2ccc(Br)cc2c1-c1ccccc1 | 56.3% (inactive) |
| CC(=NNc1ncnc2ccccc12)c1ccc(S(C)(=O)=O)cc1 | 97.2% (inactive) |
| O=C(N/N=C/c1ccco1)c1[nH]c2ccc(Br)cc2c1-c1ccccc1 | 38.1% (inactive) |
| COc1ccc(NC2=CC(=O)C(C)=C(C)C2=O)cc1 | 86.4% (inactive) |
| CN1C(=S)N(C)C2C1NN=C1SC(c3ccccc3)=CC(=O)N12 (stereo not given) | 96.2% (inactive) |
| CC1=C(C)C(=O)C(Nc2ccccc2)=C(Cl)C1=O | 91.1% (inactive) |
| C#Cc1nc(C2=C(C)/C(=N/OCc3ccccc3)CC2)cs1 | 66.6% (inactive) |
| COc1cc(/C=C/C(=O)c2ccc(C(F)(F)F)cc2)ccc1Oc1nc(NCCO)nc(N2CCOCC2)n1 | 86.9% (inactive) |
| CN1C(=O)N(c2ccccc2)C2N=C(N/N=C/c3ccccc3)SC21 (stereo not given) | 38.5% (inactive) |
| COc1ccc(C(=O)c2cc(C(=O)/C=C/c3c(Cl)cccc3Cl)c3cc(C)ccn23)cc1 | 94.2% (inactive) |
| Cn1cc(-c2cc(N)n3nc(-c4cn(C)c5ccc(F)cc45)cc3n2)c2cc(F)ccc21 | 11.8% (inactive) |
| CC(C)(C)Nc1nc2c(OCCc3ccccc3)cccn2c1-c1cccc(F)c1 | 6.27% (active) |
| C=CCSc1ccc2c(c1)C(N1CCNCC1)=Nc1ccccc1O2 | 77.3% [8.25 µM] (inactive) |
| COc1ccc(-c2nc3ccc(-c4nnc(SCC(=O)Nc5ccc(C(=O)/C=C/c6ccccc6)cc5)o4)cc3[nH]2)cc1OC | 94.8% (inactive) |

Reference: PubChem BioAssay (NCI)
